Tested on: not listed separately
Assay: small-molecule binders of probe aNOTCH2, primary screen, biochemical, small-molecule microarray, 635/667 nm fluorescence (AID 1121);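 also: score merges feature fluorescence read at 667 nm with its signal to noise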
Details: higher = more signal

SMILES	composite z-score
COc1ccc([Si](C)(C)[C@@H]2[C@@H](CCO)O[C@]3(C(=O)N(Cc4cccc(N5C(=O)c6cccc7cccc5c67)c4)c4ccccc43)[C@H]2C)cc1	-0.101
COc1c(C)cc(-c2cc3c(c(Cc4ccccc4)n2)[Si](C(C)C)(C(C)C)OC3)cc1C	-0.0907
CON(C)C(=O)C=C1C[C@@H](c2cccc(Cl)c2)O[C@@H](c2cccc(Cl)c2)O1	-0.131
COc1ccc(NN2C(C(O)c3ccccn3)C=CC3C(=O)N(C4CCCCC4)C(=O)C32)cc1 (stereo unspecified)	0.0117
CC(=O)n1cc(C(O)C2C=CC3C(=O)N(c4ccccc4)C(=O)C3N2Nc2ccccc2)c2ccccc21 (stereo unspecified)	0.207

Target: Carbonic anhydrase 2 (Homo sapiens) (UniProt P00918)
Assay: CAII small-molecule binders, profiling panel, biochemical, small-molecule microarray, Alexa647-labelled CAII (AID 1122)
Details: CAII-A647 binding fluorescence, higher = more signal

SMILES	composite z-score
O=C1C2C=CC(C(O)c3cc(C(F)(F)F)cc(C(F)(F)F)c3)N(Nc3ccc([N+](=O)[O-])cc3)C2C(=O)N1c1ccccc1 (stereo unspecified)	0.616
COCCOC(=O)N1C(=O)[C@@]2(c3cc(C#CC4(O)CCCCCC4)ccc31)[C@H](C(=O)N1CCCCCCC1)[C@H]1C(=O)O[C@H](c3ccccc3)[C@H](c3ccccc3)N1[C@@H]2c1ccc(OCCO)cc1	0.705
CC(C)CNC(=O)[C@@H]1c2ccccc2C(=O)N(Cc2cc(F)cc(C(F)(F)F)c2)[C@H]1c1ccc(CO)cc1	0.411
CCOC(=O)[C@H]1C/C=C/C[C@H](C(=O)OCC)C(=O)O[C@H]2[C@@H](OC)O[C@H](CO)[C@@H](OC(=O)CCc3ccccc3)[C@@H]2OC1=O	-0.207
C=CC[C@@]1(C(=O)O)N=C(c2ccc(OCCCO)cc2)O[C@@H]1c1ccccc1	0.527
CCOC(=O)[C@@H]1[C@@H]2C(=O)N(CC)C(=O)[C@@H]2C[C@@H]1Sc1ccccc1	0.36
CC(C)CN1C(=O)[C@@]2(c3ccc([N+](=O)[O-])cc3)CC(=O)N(CC34CC5CC(CC(C5)C3)C4)[C@@H]2c2ccc(CO)cc21	0.411
C=CC[C@@]1(C(=O)N2CCCCC2)N=C(c2ccc(OCCCO)cc2)O[C@@H]1c1ccccc1	0.57
C=CCOC(=O)[C@H]1[C@@H]2C(=O)O[C@@H](c3ccccc3)[C@@H](c3ccccc3)N2[C@@H](c2ccc(OCCOC(=O)[C@H]3C[C@H]4C(=O)N[C@@H](Cc5ccccc5)C(=O)N4[C@H]3c3ccc(O)cc3)cc2)[C@]12C(=O)Nc1ccc(I)cc12	0.28
C=CC[C@@]12N=C(c3ccc(OCCCO)cc3)O[C@@H]1c1ccccc1N(CCS(=O)(=O)c1ccccc1)C2=O	0.724
CC(C)N1CC=CC23O[C@@H]4C=CCCOC(=O)C4[C@H]2C(=O)N(CCO)[C@@H]3C1=O (stereo partly specified)	0.763
CCOC(=O)C[C@H]1[C@H](OC(=O)c2ccc(-c3ccccc3)cc2)[C@@H](NC(=O)C2CCCCC2)c2cc(OCCCO)ccc2N1C(=O)c1ccccc1	0.0455
C=CCN1Cc2ccccc2C[C@@]2(N=C(c3ccc(OCCCO)cc3)O[C@H]2c2ccccc2)C1=O	0.577
O=C1O[C@H](c2ccccc2)[C@H](c2ccccc2)N2[C@H]1[C@@H](C(=O)O)[C@]1(C(=O)Nc3ccccc31)[C@H]2c1ccc(O)cc1	0.673
CN(C)CCCNC(=O)[C@@]1(C)c2ccccc2C(=O)N(Cc2cc(C(F)(F)F)cc(C(F)(F)F)c2)[C@H]1c1ccc(CO)cc1	0.485
CCOC(=O)C[C@H]1[C@H](OC(=O)c2ccc(C(=O)c3ccccc3)cc2)[C@@H](NC(=O)c2ccc3ccccc3c2)c2cc(OCCCO)ccc2N1C(=O)c1ccccc1	0.197
Cc1c(NC(=O)/C(C#N)=C/C=C/c2ccccc2[N+](=O)[O-])c(=O)n(-c2ccccc2)n1C	0.643
C=CC[C@]12N=C(c3ccc(OCCCO)cc3)O[C@H]1c1ccccc1N(C)C2=O	0.308

SMILES	composite z-score
CC(C)CCC[C@@H](C)[C@H]1CC[C@@]2(C)C3=C(CC[C@]12C)[C@@]1(C)CC[C@H](OC(=O)c2ccc(Br)cc2)C(C)(C)C1CC3 (stereo partly specified)	0.108
Cc1ccc(F)cc1S(=O)(=O)N[C@@H]1CCN(Cc2ccc(Oc3ccccc3)cc2)C1	0.304
COC(=O)[C@H](Cc1ccccc1)N1CC(/C=C/C2CC2)=C[C@@H]1[C@@H](O)Cc1ccccc1	0.171
CCN(CC)c1ccc(N2CC=CC34O[C@@H]5/C=C\CCC(C)OC(=O)C5[C@H]3C(=O)N(CCO)[C@@H]4C2=O)cc1 (stereo partly specified)	0.818
Cc1ccc(S[C@]2(C(=O)NC3CC3)CC(=O)N(Cc3ccccc3Cl)[C@@H]2c2ccc(CO)cc2I)cc1	0.68
C[C@]1(C(=O)NCCN2CCOCC2)c2ccccc2C(=O)N(Cc2ccc(OC(F)(F)F)cc2)[C@H]1c1ccc(CO)cc1	0.627
C[C@H]1C2=C3C(CC[C@H]4C(OCc5ccc(F)cc5C(F)(F)F)OC[C@](C)([C@@H]34)N(C(=O)OC(C)(C)C)C2)C2COC(=O)OCC21 (stereo partly specified)	0.754
COCCOC(=O)N1C(=O)[C@@]2(c3cc(C#CCNC(N)=O)ccc31)[C@H](C(=O)N1CCCCCCC1)[C@H]1C(=O)O[C@H](c3ccccc3)[C@H](c3ccccc3)N1[C@@H]2c1ccc(O)cc1	0.354
Cc1ccc(C(C)CC(O)C2C=CC3C(=O)N(c4ccccc4)C(=O)C3N2Nc2ccc(C(C)C)cc2)o1 (stereo unspecified)	0.541
CC=CC(O)C1C=CC2C(=O)N(C)C(=O)C2N1Nc1ccc([N+](=O)[O-])cc1[N+](=O)[O-] (stereo unspecified)	0.834
O=C(O)[C@]1(Cc2ccccc2)N=C(c2ccc(OCCCO)cc2)O[C@@H]1c1ccccc1	0.837
[N-]=[N+]=NCc1ccccc1[C@H]1OC(c2ccc(OCCCO)cc2)=N[C@@]1(CCS(=O)(=O)c1ccccc1)C(N)=O	0.878
Cc1c(NC(=O)/C(C#N)=C/C=C/c2ccc(N(C)C)cc2)c(=O)n(-c2ccccc2)n1C	0.456
COc1ccc([Si](C)(C)[C@@H]2[C@@H](CCO)O[C@]3(C(=O)N(Cc4cccc(N5C(=O)c6cccc7cccc5c67)c4)c4ccccc43)[C@H]2C)cc1	0.428
COc1c(C)cc(-c2cc3c(c(Cc4ccccc4)n2)[Si](C(C)C)(C(C)C)OC3)cc1C	-0.143
CON(C)C(=O)C=C1C[C@@H](c2cccc(Cl)c2)O[C@@H](c2cccc(Cl)c2)O1	0.628
COc1ccc(NN2C(C(O)c3ccccn3)C=CC3C(=O)N(C4CCCCC4)C(=O)C32)cc1 (stereo unspecified)	0.7
CC(=O)n1cc(C(O)C2C=CC3C(=O)N(c4ccccc4)C(=O)C3N2Nc2ccccc2)c2ccccc21 (stereo unspecified)	0.788

— PubChem BioAssay
